Measurements: PubChem BioAssay (NCI)
“And” between values parts separate entries of the source, which are not always exact repeats. Equal entries are not always repeated. Compounds without any hit were thinned out: in the full panel of roughly 83,000, 20% have a hit.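 A percent growth of 40 corresponds to 60% growth inhibition; 0 means no net growth; -100 means all cells died. Active threshold: below 10.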 The source holds several records for some structures; these can differ, active in one and inactive in another. The source made the active and inactive calls.

How the values were obtained:
Assay in all cases: NCI-60 one-dose screen, 48 h (100 = growth as untreated, 0 = no growth, -100 = all killed)
Conditions in all cases: 10 µM unless noted
NCI-H23 lung = system: NCI-H23 lung
NCI-H226 lung = system: NCI-H226 lung
NCI-H322M lung = system: NCI-H322M lung
HOP-62 NSCLC = system: HOP-62 NSCLC
NCI-H460 lung = system: NCI-H460 lung
HOP-92 NSCLC = system: HOP-92 NSCLC
NCI-H522 lung = system: NCI-H522 lung
A549/ATCC NSCLC = system: A549/ATCC NSCLC
786-0 renal = system: 786-0 renal
COLO 205 colon = system: COLO 205 colon
DU-145 prostate = system: DU-145 prostate
K-562 leukemia = system: K-562 leukemia
MALME-3M melanoma = system: MALME-3M melanoma
MDA-MB-231 breast = system: MDA-MB-231 breast
RXF 393 renal = system: RXF 393 renal
SF-268 CNS = system: SF-268 CNS
SF-295 CNS = system: SF-295 CNS
SF-539 CNS = system: SF-539 CNS
UACC-257 melanoma = system: UACC-257 melanoma
M14 melanoma = system: M14 melanoma

| Structure (SMILES) | growth (NCI-H23 lung) | growth (NCI-H226 lung) | growth (NCI-H322M lung) | growth (HOP-62 NSCLC) | growth (NCI-H460 lung) | growth (HOP-92 NSCLC) | growth (NCI-H522 lung) | growth (A549/ATCC NSCLC) | growth (786-0 renal) | growth (COLO 205 colon) | growth (DU-145 prostate) | growth (K-562 leukemia) | growth (MALME-3M melanoma) | growth (MDA-MB-231 breast) | growth (RXF 393 renal) | growth (SF-268 CNS) | growth (SF-295 CNS) | growth (SF-539 CNS) | growth (UACC-257 melanoma) | growth (M14 melanoma) |
| --- | --- | --- | --- | --- | --- | --- | --- | --- | --- | --- | --- | --- | --- | --- | --- | --- | --- | --- | --- | --- |
| Cc1ccc(S(=O)(=O)Nc2nc3ccccc3nc2Nc2ccc3nsnc3c2)cc1 | 48.7% (inactive) and 37.8% (inactive) | 72.9% (inactive) and 72.7% (inactive) | 58.5% (inactive) and 50.6% (inactive) | 48.5% (inactive) and 84.9% (inactive) | 32.1% (inactive) and 29.2% (inactive) | 6.25% (active) | 34.8% (inactive) and 23.3% (inactive) | 31% (inactive) and 38.4% (inactive) | 46.9% (inactive) and 45.1% (inactive) | 44.5% (inactive) and 76% (inactive) | 71.2% (inactive) and 62.5% (inactive) | 32.8% (inactive) and 35.3% (inactive) | 33.3% (inactive) and 9.84% (active) | 73.7% (inactive) and 68.8% (inactive) | 80.3% (inactive) and 87.8% (inactive) | 52.2% (inactive) and 54.5% (inactive) | 25.2% (inactive) and 26.7% (inactive) | 63.9% (inactive) and 60.8% (inactive) | 27% (inactive) and 54.4% (inactive) | 48% (inactive) and 49.6% (inactive) |
| CC(C)(O)Cn1cc(-c2ccc3nc(OC4CC4)ccc3c2)c2c(N)ncnc21 | 70.1% (inactive) and 42% (inactive) | 56.5% (inactive) and 26.5% (inactive) | 96.7% (inactive) and 73.5% (inactive) | 73.8% (inactive) and 39.8% (inactive) | 88.5% (inactive) and 27.6% (inactive) | 48% (inactive) and 32.8% (inactive) | 67.1% (inactive) and 36.8% (inactive) | 75.3% (inactive) and 51.3% (inactive) | 89.1% (inactive) and 60.2% (inactive) | 91.3% (inactive) and 58.7% (inactive) | 102% (inactive) and 75.6% (inactive) | 88% (inactive) and 35.8% (inactive) | 70.2% (inactive) and 44.2% (inactive) | 69.2% (inactive) and 46.4% (inactive) | 73.3% (inactive) and 50.5% (inactive) | 91.2% (inactive) and 57.1% (inactive) | 79.2% (inactive) and 56.7% (inactive) | 81.6% (inactive) and 58.6% (inactive) | 70.8% (inactive) | 80.6% (inactive) and 62.3% (inactive) |
| COc1ccccc1C(C)=O | 94% (inactive) and 109% (inactive) | 95.2% (inactive) and 107% (inactive) | 97.5% (inactive) and 103% (inactive) | 107% (inactive) and 102% (inactive) | 99.8% (inactive) and 109% (inactive) | 70.5% (inactive) | 113% (inactive) | 107% (inactive) and 96.9% (inactive) | 110% (inactive) and 96.6% (inactive) | 105% (inactive) | 107% (inactive) and 113% (inactive) | 84.9% (inactive) and 106% (inactive) | 114% (inactive) and 107% (inactive) | 104% (inactive) and 117% (inactive) | 99.3% (inactive) and 121% (inactive) | 92.7% (inactive) and 107% (inactive) | 106% (inactive) | 105% (inactive) and 107% (inactive) | 107% (inactive) and 110% (inactive) | 105% (inactive) and 95.7% (inactive) |
| Cc1cc(N=Nc2ccc(C)c(N=Nc3cc(C)c(N)cc3N)c2)c(N)cc1N | 89.5% (inactive) and 78.4% (inactive) | 87.5% (inactive) and 95.3% (inactive) | 92% (inactive) and 91% (inactive) | 60.6% (inactive) and 80.8% (inactive) | 97.4% (inactive) and 93.2% (inactive) | 66.2% (inactive) | 89.9% (inactive) and 54.9% (inactive) | 95.2% (inactive) and 81% (inactive) | 94.5% (inactive) and 102% (inactive) | 92.5% (inactive) and 81.2% (inactive) | 107% (inactive) and 90.9% (inactive) | 75.9% (inactive) and 34.5% (inactive) | 89.3% (inactive) and 98.5% (inactive) | 68.6% (inactive) and 73.3% (inactive) | 91.1% (inactive) and 89.1% (inactive) | 98.9% (inactive) and 80.7% (inactive) | 98.6% (inactive) and 66% (inactive) | 87.9% (inactive) and 99.8% (inactive) | 91.4% (inactive) and 89.9% (inactive) | 90.8% (inactive) and 65.4% (inactive) |
| O=C1OC(Oc2ccc(Br)cc2)(c2ccccc2)c2ccccc21 (stereo not given) | 91.1% (inactive) and 80.5% (inactive) | 75.6% (inactive) and 83.7% (inactive) | 99.3% (inactive) and 127% (inactive) | 113% (inactive) and 107% (inactive) | 91.3% (inactive) and 87.8% (inactive) | 95.7% (inactive) and 65.6% (inactive) | 69% (inactive) | 82.6% (inactive) and 88% (inactive) | 101% (inactive) and 73.2% (inactive) | 105% (inactive) and 111% (inactive) | 97.1% (inactive) and 84.1% (inactive) | 70.1% (inactive) | 89.5% (inactive) | 86.4% (inactive) and 107% (inactive) | 82.7% (inactive) and 82.3% (inactive) | 91.7% (inactive) and 76% (inactive) | 83.1% (inactive) and 82.3% (inactive) | 104% (inactive) and 98.5% (inactive) | 88.5% (inactive) and 90.9% (inactive) | 96.4% (inactive) and 98.2% (inactive) |
| COc1ccc(-c2cn[nH]c2-c2cc(OC)c(OC)c(OC)c2)cc1N | 22.5% (inactive) and 28.3% (inactive) | 69.4% (inactive) and 50.2% (inactive) | 45.3% (inactive) and 36.2% (inactive) | 52.2% (inactive) and 35.6% (inactive) | 4.87% (active) and 8.68% (active) | 53.9% (inactive) and 22.5% (inactive) | 0.102% (active) and 3.18% (active) | 12.4% (inactive) and 23% (inactive) | 18.1% (inactive) and 25.6% (inactive) | -55.7% (active) and -53.2% (active) | 13.8% (inactive) and 3.66% (active) | 11% (inactive) and 11.5% (inactive) | 78.7% (inactive) and 44.3% (inactive) | 22.9% (inactive) and 14.6% (inactive) | 19.3% (inactive) | 26.5% (inactive) and 48.8% (inactive) | 3.28% (active) and 17.5% (inactive) | 1.73% (active) and -4.41% (active) | 66.7% (inactive) | 10.5% (inactive) and 15% (inactive) |
| CCN(CC)CCNc1ccc(C)c2sc3ccccc3c(=O)c12 (tested in a mixture with another compound) | 46.1% (inactive) and 52.4% (inactive) | 64.9% (inactive) and 64.7% (inactive) | 30% (inactive) and 56% (inactive) | 51.4% (inactive) and 51.3% (inactive) | 8.45% (active) and 5.28% (active) | 68.6% (inactive) and 38.1% (inactive) | 22.6% (inactive) and 39.6% (inactive) | 21.9% (inactive) and 19.8% (inactive) | 33.7% (inactive) and 37.3% (inactive) | 27% (inactive) and 14.7% (inactive) | 36% (inactive) and 39.4% (inactive) | 0.322% (active) and 13.3% (inactive) | 30.9% (inactive) and 48.2% (inactive) | 18.3% (inactive) and 24.8% (inactive) | -9.22% (active) and 16.4% (inactive) | 36.2% (inactive) and 24.3% (inactive) | 35.4% (inactive) and 40.9% (inactive) | 38.6% (inactive) and 32% (inactive) | -52.9% (active) and -51.9% (active) | -50.9% (active) and -40.5% (active) |
